High-throughput results from PubChem BioAssay.
Sa growth 42C – S. aureus growth inhibition at 42 and 30 °C, primary screen, LtaS inhibitor project, RN4220, two temperatures; OD600, 20 h, 42 °C; active compounds read low; relative growth, % (no concentration beside the values); hit rate 0.53% among 170,000;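 active = relative growth at most 50% at the other temperature and 20+ points below 30 °C, or under 10% at both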
Sa helicase inh – inhibitors of S. aureus replicative helicase, primary screen, biochemical, fluorescence unwinding readout. purified S. aureus helicase, fluorescence unwinding assay. inhibition, % (no concentration beside the values). hit rate 0.05% among 120,000. AID 485395, 2010; in the data active = inhibition above about 25%, passing the limit was not always enough;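 also: 0% = mean of negative control wells and 100% = mean of positive control wells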
Active calls of the source: *; . = not tested or not shown; ! = not active in a repeat. Most compounds without a hit are left out; they make up all but 0.52% or so of the library.

SMILES	Sa growth 42C	Sa helicase inh
OC(COc1ccc(Cl)cc1Cl)CN1CCCCC1 (stereo not given)	111	-3
O=S(=O)(c1ccccc1)c1nc(-c2ccc(F)cc2)oc1NCc1ccccc1	121	.
Oc1c(CN2CCc3ccccc3C2)cc(Cl)c2cccnc12	.	-12
O=C(Nc1nnc(-c2ccc3c(c2)CCCC3)o1)C1CCCCC1	.	-17
C[C@H]1O[C@@H](n2cc(F)c(=O)[nH]c2=O)[C@H](O)[C@@H]1O	1.1*	.
CS(=O)(=O)c1ncc(Cl)c(C(=O)Nc2cccc(Cl)c2)n1	0.2*	5
CC(=O)Oc1ccccc1C(=O)Nc1ccc(C(N)=O)cc1	103	13
CC(C(=O)Nc1ccccc1O)N1C(=O)C2C3C=CC(C3)C2C1=O (stereo not given)	86	1
NC(=O)C12CCCC(CCC1)C2	89	-11
Cc1cc(C(=O)CN2CCN(Cc3ccc4c(c3)OCO4)CC2)c(C)n1-c1ncn[nH]1	110	7
Cc1ccccc1NC(=O)/C=C\C(N)=O	-0.5*	2
Oc1ccccc1C(Nc1ccccn1)c1ccc2cccnc2c1O (stereo not given)	4.8*	1
N#Cc1ccccc1OC(=O)CCN1C(=O)c2ccccc2C1=O	103	9
Cc1nc(-c2ccc(-c3noc(C)n3)cc2)no1	104	.
CN1/C(=C/C#N)Sc2ccccc21	88	-74
NC(=S)N1CCCC1	94	70
COc1cc2c3nc4n(c(=O)c3n(C)c2cc1OC)CCS4	98	49*
CCOC(=O)c1cccc2c1-c1ccccc1/C2=N/O	44*	4
O=C(c1ccccc1)N1CCC(c2nc3c(nnn3Cc3ccccc3)c(=O)[nH]2)CC1	2.9*	-1
CN(C1=CC(=O)c2ccccc2C1=O)c1ccccc1	.	-4
Cc1nc(-c2ccccn2)nc(SCc2ccccc2)c1Cl	19*	.
CN(C)N1C(=O)/C(=C/c2cccs2)SC1=Nc1ccccc1	81	-15
CC(C)CNC(=O)c1ccccc1S(=O)(=O)N1CCCCC1	49*	12
NNC(=O)CNC(=O)c1cccnc1Oc1ccccc1	93	-8
N#C/C(=C\c1ccc(N2CCCC2)o1)c1ccccc1	77	-134
SMILES	Sa growth 42C	Sa helicase inh
O=C(COC(=O)Cc1coc2ccc3ccccc3c12)Nc1nnc(-c2ccccc2)o1	0.1*	-9
N#Cc1c(N)nc2c(c1N)CC(=O)N2C1CCS(=O)(=O)C1 (stereo not given)	71	-5
O=C(Nc1ccccc1)Nc1ccc2nnsc2c1	2.4*	.
O=C(NCCSc1nnnn1-c1ccccc1)C(c1ccccc1)c1ccccc1	104	-4
CC(C)(C)c1ccc(C2NC(=O)c3ccccc3N2)cc1 (stereo not given)	100	9
Cc1onc(-c2ccccc2Cl)c1C(=O)NC1=NCCS1	111	9
CCn1cc(C(=O)O)c(=O)c2cc(F)c(N3CCNCC3)nc21	59	.
Cc1oc2c(c1C(=O)NCc1ccccc1)C(=O)c1ccccc1C2=O	20	2
CN(Cn1nc2c(Cl)cc(Cl)cn2c1=S)C1CCCCC1	95	4
Cc1no[n+]([O-])c1COc1cccc(/C=C2\SC(=S)NC2=O)c1	-0.8*	14
Cc1ccc(C(C)C)c(OCCn2ccnc2)c1	59	-19
COc1ccc(C(c2c(C)[nH]c3ccccc23)N2CCOCC2)cc1 (stereo not given)	1.3*	15
O=C(CCCn1c(=O)c2ccccc2n(Cc2ccc(F)cc2)c1=O)NCc1ccc(F)cc1	104	-3
Cc1ccc(-c2nnc(NC(=O)c3ccc(S(=O)(=O)N4CCCC4)cc3)o2)c(C)c1	1.6*	3
CNc1ccc2cccc(O)c2n1	0.4*	13
CCn1cc(C(=O)NCC(C)C)c(=O)c2cc(F)c(N3CCN(C(=O)c4ccco4)CC3)cc21	113	3
CCC(=O)Nc1nnc(-c2cccc(OC)c2)o1	0.6*	-3
CCOC(=O)N1CCN(c2nc3c(c(=O)n(C)c(=O)n3C)n2CCSc2nnc(C)s2)CC1	79	6
CC(Sc1ncn[nH]1)C(=O)Nc1ccccc1C#N (stereo not given)	97	5
C=CCn1c(C)cc(C(=O)COC(=O)c2ccccc2O)c1C	100	1
O=S(=O)(N1CCCCC1)N(CCO)Cc1ccccc1	110	4
N#Cc1c(Cl)nc(Cl)c(Cl)c1Cl	66	-3
O=C(Cc1coc2cc(O)ccc12)OCC(=O)N1CCCC1=O	78	9
O=C(Nc1cccc(C(F)(F)F)c1)c1ccc2snnc2c1	99	.
CCC(=O)/C=C1/Sc2ccc(C)cc2N1CC	127	1
SMILES	Sa growth 42C	Sa helicase inh
O=C1NC(=S)S/C1=C\C=C\c1ccccc1	6.9*	10
COc1ccc(NC(=O)c2sc(=S)n3c2[nH]c(=O)c2ccccc23)cc1	35	-13
Cc1nonc1NCc1ccc(N(C)C)cc1	113	3
Nc1ccc2c3c(cccc13)C(=O)N(c1ccccc1)C2=O	95	-127
Cn1c(SCCN2CCCC2)nnc1C1CCCN1C(=O)NC1CCCCC1 (stereo not given)	84	7
OCCN(c1ccccc1)c1ncnc2onc(-c3ccc(F)cc3)c12	103	-15
N=c1c2c(-c3ccccc3)c(-c3ccccc3)n(Cc3ccco3)c2ncn1CCCN1CCOCC1	89	13
Cc1cccc(NC(=S)NC2CCCC2)c1	121	-6
CCN(CC)S(=O)(=O)c1ccc(Cl)c(C(=O)Oc2ccc(C)cc2-n2nc3ccccc3n2)c1	92	7
CCCS(=O)(=O)c1ncc(Cl)c(C(=O)N(Cc2ccccc2)Cc2ccco2)n1	1.2*	.
Oc1c(C(Nc2ccccn2)c2ccccc2F)ccc2cccnc12 (stereo not given)	17	.
CS(=O)(=O)c1ccc(C(O)[C@H](CF)NC(=O)C(Cl)Cl)cc1 (stereo not given in full)	-0.8*	.
CC(C)CN=C1NC(=O)C(CC(=O)NC2CC2)S1 (stereo not given)	76	-4
O=c1c2c(nc3cc(-c4ccccc4)[nH]n13)CCC2	100	-3
N#CC(C#N)=NNc1ccc2c(c1)OCO2	0.6*	18
O=C(COC(=O)CC1CCCC1)Nc1nnc(-c2ccccc2)o1	21	2
CC1CCCCN1S(=O)(=O)c1ccc(C(=O)Nc2nnc(C3CC3)o2)cc1 (stereo not given)	0.0*	17
O=c1[nH]c(=O)n(C2CCCO2)cc1F (stereo not given)	6.6*!	-14
CC(C)(C)CNC(=O)c1ccccc1O	92	6
COc1ccc(-c2cc(C(F)(F)F)nc(S(C)(=O)=O)n2)cc1	28*	.
CCCCSc1nc2c(c(C(F)(F)F)c1C#N)CCC2	109	9
c1ccc(Nc2nc3nonc3nc2Nc2ccccc2)cc1	-1.6*	-8
Oc1cc2c(cc1C(c1ccc(C(F)(F)F)cc1)N1CCOCC1)OCO2 (stereo not given)	0	.
CCC(=O)Nc1nnc(-c2ccco2)o1	90	3
